# Compound activity as filed in PubChem.
# UGM FP inh – M. tuberculosis UGM enzyme inhibitors, primary screen, biochemical, fluorescence polarization, single point | purified UGM, fluorescence polarization probe displacement | UDP-galactopyranose mutase (Mycobacterium tuberculosis (strain ATCC 25618 / H37Rv)), … | AID 504406, 2011 | hit rate 0.06% among 320,000 | inhibition, % at 10 µM; in the data active = inhibition above about 10%, passing the limit was not always enough
# GDH-TPI counter – GDH-TPI coupling enzyme inhibitors, primary screen, artefact control for M. tuberculosis FBA inhibitor project, biochemical, absorbance, full deck | GDH-TPI coupled enzyme counterscreen, NADH absorbance | inhibition, % at 4.8 µM | hit rate 1.2% among 360,000 | AID 588335, 2011; in the data active = inhibition above about 30%;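 also: 0% = DMSO wells and 100% = wells lacking the enzyme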
# RecA splice inh – Mtb RecA intein splicing inhibitors, primary screen, biochemical, fluorescence, HTS | Protein RecA (Mycobacterium tuberculosis (strain ATCC 25618 / H37Rv)), P9WHJ3 | hit rate 0.75% among 290,000 | AID 2221, 2009 | cell-free RecA intein splicing | inhibition, % (concentration not given with the values); in the data active = inhibition above about 30%;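 also: 0% = vehicle wells and 100% = reference inhibitor control wells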
# Target sequence (P9WHJ3 whole entry, looked up, canonical isoform): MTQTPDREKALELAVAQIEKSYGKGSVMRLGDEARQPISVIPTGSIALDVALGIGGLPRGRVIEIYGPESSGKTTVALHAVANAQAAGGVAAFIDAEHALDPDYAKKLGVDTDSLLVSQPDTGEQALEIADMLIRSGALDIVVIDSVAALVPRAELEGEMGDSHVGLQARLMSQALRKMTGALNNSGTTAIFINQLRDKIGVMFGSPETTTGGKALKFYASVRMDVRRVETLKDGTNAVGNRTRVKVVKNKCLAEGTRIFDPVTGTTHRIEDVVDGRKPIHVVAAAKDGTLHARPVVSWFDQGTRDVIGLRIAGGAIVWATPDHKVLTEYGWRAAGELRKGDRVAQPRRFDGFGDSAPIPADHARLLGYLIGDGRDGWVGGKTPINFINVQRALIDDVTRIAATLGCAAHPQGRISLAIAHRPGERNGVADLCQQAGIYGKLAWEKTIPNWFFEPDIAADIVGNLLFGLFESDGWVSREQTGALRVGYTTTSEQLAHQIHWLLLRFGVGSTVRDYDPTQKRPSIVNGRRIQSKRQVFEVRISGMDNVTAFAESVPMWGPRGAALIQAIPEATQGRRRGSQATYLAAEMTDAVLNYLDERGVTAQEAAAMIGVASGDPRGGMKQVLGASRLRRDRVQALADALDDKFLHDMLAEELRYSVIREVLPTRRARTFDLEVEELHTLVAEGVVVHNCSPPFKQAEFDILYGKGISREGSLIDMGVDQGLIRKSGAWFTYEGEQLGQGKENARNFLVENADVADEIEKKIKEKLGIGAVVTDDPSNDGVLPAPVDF
# Mtb betalactam – beta-lactam sensitization of Mtb H37Rv, H37Rv; M. tuberculosis H37Rv growth with meropenem, percent inhibition; inhibition, % at 25 µM; hit rate 0.27% among 330,000; AID 434955, 2010;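 also: growth measured after seven days incubation then overnight dye step; 0% = bacteria only wells and 100% = bacteria with antibiotic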
# Rv3671c inh – Rv3671c serine protease inhibitors, primary screen, biochemical, fluorescence polarization, M. tuberculosis H37Rv. hit rate 0.048% among 320,000. AID 2606, 2010. P9WHR9. inhibition, % at 5.96 µM; in the data active = inhibition above about 38%;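 also: extracellular domain of Rv3671c used as enzyme; 0% = enzyme with DMSO and 100% = no enzyme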
# FBA Mtb inh – Mtb FBA enzyme inhibitors, primary screen, biochemical, fluorescence, strain H37Rv; purified M. tuberculosis FBA, fluorescence read-out; inhibition, % at 1 µM; Fructose-bisphosphate aldolase (Mycobacterium tuberculosis (strain ATCC 25618 / H37Rv)), …; hit rate 2.3% among 360,000; AID 588726, 2011; in the data active = inhibition above about 27%;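 also: 0% = vehicle and 100% = reference inhibitor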
# GFP chromo cs – counter-screen: blocks GFP chromophore formation, dose response, counter-screen, biochemical, fluorescence, homogeneous. shares compounds with RecA splice inh. cell-free GFP chromophore formation. EC50, µM. hit rate 83% among 2,100. AID 434968, 2010
# Starred values were filed as active, the others as inactive; . = no result shown. Shown are actives, neighbours in structure and some others; about 4% of the full set was active somewhere. Unless noted, no rule for the calls is given here.
SMILES,UGM FP inh,GDH-TPI counter,RecA splice inh,Mtb betalactam,Rv3671c inh,FBA Mtb inh,GFP chromo cs
O=S(=O)(CCSc1nc2ccccc2s1)c1nc2ccccc2s1,4.0,5.2,78.1*,97.2,-3.7,-3.5,3.65*
O=C1CCN(S(=O)(=O)c2ccccc2)N1,3.3,-3.5,43.4*,-0.8,-8.9,3.7,32.8*
CCCC(=O)OCCNc1cc(SCc2ccco2)c2nonc2c1[N+](=O)[O-],3.1,9.0,79.1*,100.1,-17.8,-6.4,8.57*
CC(C)CN(C(=O)CSc1nc2ccccc2o1)c1c(N)n(Cc2ccccc2)c(=O)[nH]c1=O,-2.2,9.1,.,-8.0,4.7,4.0,.
CCOc1cc(C(c2c(C)[nH][nH]c2=O)c2c(C)[nH][nH]c2=O)cc(Cl)c1O,0.3,4.1,94.9*,6.3,2.4,-4.0,>38
O=c1[nH]cc(NCCc2ccccc2)c(=O)[nH]1,1.8,-8.2,51.9*,-3.8,-0.7,0.3,5.49*
COc1cc(/C=N/Nc2ccc(C(F)(F)F)cn2)ccc1O,0.2,22.0,-4.5,0.9,5.5,-1.3,.
CCN(c1ccccc1)c1cc2ccccc2c(=O)[nH]1,-2.6,17.7,65.4*,3.2,-38.5,4.0,31.4*
COc1ccc2cc(S(=O)(=O)NCc3cccnc3)ccc2c1,2.1,14.0,4.5,-5.7,-4.5,-3.2,.
O=S(=O)(Nc1ccc(-n2cnnn2)cc1)c1ccc(Cl)s1,.,-2.3,.,2.2,7.7,-1.7,.
COC(=O)C(C#N)C(c1cccnc1)c1c(C)[nH][nH]c1=O (stereo unspecified),1.0,-11.1,85.3*,3.2,5.6,-2.3,7.79*
CCC(=O)OCCNc1cc(Sc2nc3ccccc3s2)c2nonc2c1[N+](=O)[O-],0.5,11.2,50.0*,96.6,1.4,-10.9,4.24*
CCCc1[nH]nc2c1C(c1ccc(OC)c(CSC3=NCCS3)c1)C(C#N)=C(N)O2 (stereo unspecified),3.5,-3.8,74.5*,-5.4,-0.5,-2.6,14.8*
Cc1ccccc1C(=O)N(C)[C@H]1C[C@H]2c3[nH]c4ccccc4c3CCN2C(=O)[C@H]1[C@H](C)O,.,-5.2,.,.,.,7.0,.
CN(Cc1nc2ccccc2c(=O)[nH]1)C(=O)c1ccc(S(=O)(=O)N(C)C)cc1,2.4,-11.2,1.4,-9.8,-5.8,-0.7,.
O=C(OCC(=O)N1CCCCCC1)c1cccc(Cl)c1,0.5,1.0,.,10.1,1.8,-2.0,.
COc1cc(/C=N/Nc2ccccc2[N+](=O)[O-])cc(OC)c1O,-3.7,26.8,-3.5,6.9,9.2,-13.2,.
O=S(=O)(NCc1ccc(F)cc1)c1ccc(-n2cnnn2)cc1,0.9,-3.7,8.9,-7.5,11.1,1.2,.
NS(=O)(=O)c1cccc(NC(=O)/C=C/c2cccs2)c1,0.5,18.5,17.6,-8.4,5.2,-1.7,.
CCOc1cc(NC2CS(=O)(=O)CC2O)c(OCC)cc1NC(=O)c1ccccc1 (stereo unspecified),1.0,8.3,59.4*,-3.9,1.1,5.4,>38
O=C(CCl)Nc1c(C(=O)Nc2ccc3c(c2)OCCO3)oc2ccccc12,3.4,11.8,30.9*,94.1,-3.6,-2.4,3.65*
CC(=O)Nc1cccc(Oc2ccc3c(c2)C(=O)NC3=O)c1,0.0,7.1,-1.3,-2.2,-4.8,-1.9,.
O=C(Nc1ccccc1C(=O)N/N=C/c1ccc(F)cc1)c1ccccc1Br,-2.5,4.6,1.3,7.8,-15.1,0.8,.
O=c1cc(-c2ccc(F)cc2)oc2ccccc12,1.4,9.4,2.4,0.1,5.5,-0.6,.
CNC1=C(N(C(C)=O)c2ccc(Br)cc2)C(=O)c2ccccc2C1=O,5.5,16.4,72.9*,-4.8,-134.6,-5.8,13*
SMILES,UGM FP inh,GDH-TPI counter,RecA splice inh,Mtb betalactam,Rv3671c inh,FBA Mtb inh,GFP chromo cs
CCC(C)N(C(=O)CSc1nnc(NC(C)C)s1)C1CCS(=O)(=O)C1 (stereo unspecified),2.1,2.8,1.2,-6.4,2.5,2.0,.
O=S(=O)(c1ccc(F)cc1)c1nc(-c2ccco2)oc1NCCCn1ccnc1,.,9.7,.,.,.,2.5,.
Nc1nc2c(nnn2Cc2ccc(Cl)c(Cl)c2)c(=O)[nH]1,.,0.9,.,.,.,4.5,.
CS(=O)(=O)c1ccc(NC(=O)CCN2C(=O)C3CC=CCC3C2=O)cc1 (stereo unspecified),0.6,3.9,-3.2,3.7,-4.9,1.4,.
CCCc1[nH]nc2c1C(c1cc(OC)cc(OC)c1)C(C#N)=C(N)O2 (stereo unspecified),1.9,1.4,44.4*,0.1,-1.8,2.4,3.96*
Cc1ccc(NC(=O)C(=Cc2ccc(C(=O)O)cc2)C(=O)Nc2ccc(C)cc2C)c(C)c1,1.8,12.8,82.6*,16.8,4.7,4.3,7.58*
CC1OC(Nc2cccc3ccccc23)C(O)C(O)C1O (stereo unspecified),0.1,3.7,45.8*,92.0,-24.0,7.7,>38
Nc1ncc(Br)cc1S(=O)(=O)Nc1cc(C(F)(F)F)cc(C(F)(F)F)c1,1.8,-0.5,4.1,0.1,-22.0,-1.5,.
O=C(Nc1ccc(Cl)c(Cl)c1)NC1CCS(=O)(=O)C1 (stereo unspecified),0.5,-1.5,1.1,3.3,-6.1,-0.5,.
CC1(C)Cc2cccc(Oc3cc(NN4CCCCC4)c([N+](=O)[O-])cc3[N+](=O)[O-])c2O1,0.4,7.7,8.5,-2.2,-0.6,4.7,.
Cc1ccc(C(c2c(C)[nH][nH]c2=O)c2c(C)[nH][nH]c2=O)cc1[N+](=O)[O-],-3.2,0.0,99.1*,-1.0,-7.4,1.5,0.495*
Nc1nc(-c2ccco2)nn1C(=O)c1ccc(Cl)cc1,0.6,-4.7,34.3*,1.9,1.2,3.3,>38
CCC(=O)N(CC)C1=C(O)c2ccccc2C(=O)C1=O,-0.7,-7.8,73.0*,-7.1,-59.8,-6.7,12*
Cc1cc(-c2[nH]nc3c2C(c2ccc(Cl)cc2)C(C#N)=C(N)O3)c(C)s1 (stereo unspecified),-0.2,9.3,77.5*,4.8,-0.4,-0.3,22.6*
COc1ccccc1CNC(=O)COC(=O)CCN1C(=O)C2CC=CCC2C1=O (stereo unspecified),.,9.1,.,.,.,0.6,.
CCOC(=O)C1CCN(C(=O)c2c(C)oc3c2C(=O)c2ccccc2C3=O)CC1,0.4,-8.2,68.9*,7.4,-30.4,-1.3,4.71*
Cc1nc(-c2ccc3c(c2)OCO3)cs1,2.3,-13.2,-1.5,-1.3,0.1,1.8,.
Cc1ccc2c(c1)N(C(=O)CCC(=O)NCCCN1CCN(C)CC1)CC(C)O2 (stereo unspecified),-5.1,-15.8,-1.8,-10.2,0.3,0.2,.
O=S(=O)(Nc1c(O)ccc2ccccc12)c1ccc(F)cc1,3.3,2.4,95.4*,1.8,-6.2,2.0,3.04*
CCOC(=O)c1cc2c(=O)n3ccccc3nc2n(Cc2ccccc2)c1=N,1.3,-5.9,-243.0,3.0,1.8,79.1*,.
CC1=NNC(=O)C1C(c1ccc(Cl)cc1)C(C#N)C#N (stereo unspecified),-1.8,0.8,84.8*,-9.4,-6.4,0.8,11.2*
